Assay results: PubChem BioAssay AID1159580 (chemical genetic matrix, 2015)
Several values for one entry are separate records, joined by “and”; a condition that tells them apart may be missing. Equal values may be shown once. Screen size: about 5,500 compounds; about 2,000 (36%) were called active. Inconclusive results (about 18%) are left out. Rule as the data show it: active = normalized growth mostly below about 0.91 (no sharp cut-off); inconclusive = no clear call, values can overlap the other calls; inactive = mostly above about 0.92. The list shows a part of the results.

Test: chemical genetic growth profiling, strain panel (AID 1159580);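 also: tested at 20 µM; growth read once vehicle control cultures reached saturation at 30 °C; 1 = growth at the plate median or of vehicle wells; lower values mean less growth of the strain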
Conditions: growth OD
[1] = S. cerevisiae deletion strains, locus YAL013W, strain DEP1, stronger effect = lower value
[2] = S. cerevisiae deletion strains, locus YBR229C, strain ROT2, stronger effect = lower value
[3] = S. cerevisiae deletion strains, locus YCL061C, strain MRC1, stronger effect = lower value
[4] = S. cerevisiae deletion strains, locus YDL101C, strain DUN1, stronger effect = lower value
[5] = S. cerevisiae deletion strains, locus YDR150W, strain NUM1, stronger effect = lower value
[6] = S. cerevisiae deletion strains, locus YEL061C, strain CIN8, stronger effect = lower value
[7] = S. cerevisiae deletion strains, locus YGR078C, strain PAC10, stronger effect = lower value
[8] = S. cerevisiae deletion strains, locus YHR030C, strain SLT2, stronger effect = lower value
[9] = S. cerevisiae deletion strains, locus YHR087W, strain rtc3, stronger effect = lower value
[10] = S. cerevisiae deletion strains, locus YJR043C, strain POL32, stronger effect = lower value
[11] = S. cerevisiae deletion strains, locus YJR075W, strain HOC1, stronger effect = lower value
[12] = S. cerevisiae deletion strains, locus YLR039C, strain RIC1, stronger effect = lower value
[13] = S. cerevisiae deletion strains, locus YLR058C, strain SHM2 (second series), stronger effect = lower value
[14] = S. cerevisiae deletion strains, locus YLR085C, strain ARP6, stronger effect = lower value
[15] = S. cerevisiae deletion strains, locus YLR262C, strain YPT6, stronger effect = lower value
[16] = S. cerevisiae deletion strains, locus YML094W, strain GIM5, stronger effect = lower value
[17] = S. cerevisiae deletion strains, locus YMR219W, strain ESC1, stronger effect = lower value
[18] = S. cerevisiae deletion strains, locus YMR263W, strain SAP30, stronger effect = lower value
[19] = S. cerevisiae deletion strains, locus YMR307W, strain GAS1, stronger effect = lower value
[20] = S. cerevisiae deletion strains, locus YNL153C, strain GIM3, stronger effect = lower value
[21] = S. cerevisiae deletion strains, locus YNL298W, strain CLA4 (second series), stronger effect = lower value
[22] = S. cerevisiae deletion strains, locus YNL322C, strain KRE1, stronger effect = lower value
[23] = S. cerevisiae deletion strains, locus YNR030W, strain Alg12, stronger effect = lower value
[24] = S. cerevisiae deletion strains, locus YOL006C, strain TOP1, stronger effect = lower value
[25] = S. cerevisiae deletion strains, locus YPL055C, strain LGE1, stronger effect = lower value
[26] = S. cerevisiae deletion strains, locus YPL241C, strain CIN2, stronger effect = lower value
[27] = S. cerevisiae deletion strains, locus YPR135W, strain CTF4, stronger effect = lower value

CCOC(=O)C1CCN(C(=S)Nc2ccccc2C(F)(F)F)CC1
normalized growth [1]: 1 (inactive) | normalized growth [2]: 1 (inactive) | normalized growth [3]: 1.02 (inactive) | normalized growth [4]: 1.01 (inactive) | normalized growth [5]: 0.994 (inactive) | normalized growth [6]: 0.998 (inactive) | normalized growth [7]: 1.01 (inactive) | normalized growth [8]: 0.99 (inactive) | normalized growth [9]: 1.02 (inactive) | normalized growth [10]: 1 (inactive) | normalized growth [11]: 0.982 (inactive) | normalized growth (S. cerevisiae deletion strains, locus YKL190W, strain CNB1, stronger effect = lower value): 0.994 (inactive) | normalized growth [12]: 0.866 (inactive) | normalized growth [13]: 0.996 (inactive) | normalized growth [14]: 0.983 (inactive) | normalized growth [15]: 0.868 (inactive) | normalized growth [16]: 1.08 (inactive) | normalized growth [17]: 1 (inactive) | normalized growth [18]: 1.01 (inactive) | normalized growth [19]: 0.913 (inactive) | normalized growth [20]: 1.01 (inactive) | normalized growth [21]: 0.973 (inactive) | normalized growth [22]: 1.01 (inactive) | normalized growth [23]: 0.978 (inactive) | normalized growth [24]: 1.04 (inactive) | normalized growth [25]: 1.03 (inactive) | normalized growth [26]: 1.01 (inactive) | normalized growth [27]: 0.982 (inactive) | normalized growth (S. cerevisiae strains, strain wild type, stronger effect = lower value): 1.01 (inactive)

CCOC(=O)CSC(=S)NCc1ccc(C)cc1
normalized growth [1]: 0.822 (active) | normalized growth (S. cerevisiae deletion strains, locus YAR019C, strain CDC15, stronger effect = lower value): 0.956 (inactive) | normalized growth (S. cerevisiae deletion strains, locus YBL105C, strain PKC1, stronger effect = lower value): 0.958 (inactive) | normalized growth (S. cerevisiae deletion strains, locus YBR135W, strain CKS1, stronger effect = lower value): 0.937 (inactive) | normalized growth (S. cerevisiae deletion strains, locus YBR136W, strain MEC1, stronger effect = lower value): 0.955 (inactive) | normalized growth (S. cerevisiae deletion strains, locus YBR160W, strain CDC28, stronger effect = lower value): 0.951 (inactive) | normalized growth [2]: 0.866 (active) | normalized growth [3]: 0.907 (active) | normalized growth (S. cerevisiae deletion strains, locus YDL017W, strain CDC7, stronger effect = lower value): 0.959 (inactive) | normalized growth (S. cerevisiae deletion strains, locus YDL028C, strain MPS1, stronger effect = lower value): 0.947 (inactive) | normalized growth [4]: 0.947 (inactive) and 0.839 (active) | normalized growth (S. cerevisiae deletion strains, locus YDL108W, strain KIN28, stronger effect = lower value): 0.956 (inactive) | normalized growth (S. cerevisiae deletion strains, locus YDL132W, strain cdc53, stronger effect = lower value): 0.928 (inactive) | normalized growth (S. cerevisiae deletion strains, locus YDL134C, strain PPH21, stronger effect = lower value): 0.0516 (active) | normalized growth (S. cerevisiae deletion strains, locus YDL214C, strain PRR2, stronger effect = lower value): 0.95 (inactive) | normalized growth (S. cerevisiae deletion strains, locus YDR052C, strain DBF4, stronger effect = lower value): 0.972 (inactive) | normalized growth (S. cerevisiae deletion strains, locus YDR054C, strain cdc34, stronger effect = lower value): 0.93 (inactive) | normalized growth [5]: 0.787 (active) | normalized growth (S. cerevisiae deletion strains, locus YDR226W, strain ADK1, stronger effect = lower value): 0.946 (inactive) | normalized growth (S. cerevisiae deletion strains, locus YDR477W, strain SNF1, stronger effect = lower value): 0.949 (inactive) | normalized growth [6]: 0.216 (active) | normalized growth (S. cerevisiae deletion strains, locus YER123W, strain YCK3, stronger effect = lower value): 0.933 (inactive) | normalized growth (S. cerevisiae deletion strains, locus YER133W, strain GLC7, stronger effect = lower value): 0.953 (inactive) | normalized growth (S. cerevisiae deletion strains, locus YFL009W, strain cdc4, stronger effect = lower value): 0.944 (inactive) | normalized growth (S. cerevisiae deletion strains, locus YFL029C, strain CAK1, stronger effect = lower value): 0.958 (inactive) | normalized growth (S. cerevisiae deletion strains, locus YFR003C, strain YPI1, stronger effect = lower value): 0.957 (inactive) | normalized growth (S. cerevisiae deletion strains, locus YFR019W, strain FAB1, stronger effect = lower value): 0.957 (inactive) | normalized growth (S. cerevisiae deletion strains, locus YFR028C, strain CDC14, stronger effect = lower value): 0.947 (inactive) | normalized growth (S. cerevisiae deletion strains, locus YGR040W, strain KSS1, stronger effect = lower value): 0.946 (inactive) | normalized growth (S. cerevisiae deletion strains, locus YGR052W, strain FMP48, stronger effect = lower value): 1.01 (inactive) | normalized growth [7]: 0.766 (active) | normalized growth (S. cerevisiae deletion strains, locus YGR092W, strain DBF2, stronger effect = lower value): 0.937 (inactive) | normalized growth [8]: 0.0833 (active) and 0.84 (active) | normalized growth (S. cerevisiae deletion strains, locus YHR079C, strain IRE1, stronger effect = lower value): 0.93 (inactive) | normalized growth (S. cerevisiae deletion strains, locus YHR082C, strain KSP1, stronger effect = lower value): 0.964 (inactive) | normalized growth [9]: 0.86 (active) | normalized growth (S. cerevisiae deletion strains, locus YHR205W, strain SCH9, stronger effect = lower value): 0.872 (inactive) | normalized growth (S. cerevisiae deletion strains, locus YIL147C, strain SLN1, stronger effect = lower value): 0.951 (inactive) | normalized growth (S. cerevisiae deletion strains, locus YJL095W, strain BCK1, stronger effect = lower value): 0.879 (inactive) | normalized growth (S. cerevisiae deletion strains, locus YJL128C, strain PBS2, stronger effect = lower value): 0.954 (inactive) | normalized growth (S. cerevisiae deletion strains, locus YJL157C, strain FAR1, stronger effect = lower value): 0.963 (inactive) | normalized growth (S. cerevisiae deletion strains, locus YJL187C, strain SWE1, stronger effect = lower value): 0.958 (inactive) | normalized growth (S. cerevisiae deletion strains, locus YJR016C, strain ILV3, stronger effect = lower value): 0.954 (inactive) | normalized growth [10]: 0.812 (active) | normalized growth (S. cerevisiae deletion strains, locus YJR066W, strain TOR1 (second series), stronger effect = lower value): 0.989 (inactive) | normalized growth (S. cerevisiae deletion strains, locus YJR066W, strain TOR1, stronger effect = lower value): 0.957 (inactive) | normalized growth [11]: 0.82 (active) | normalized growth (S. cerevisiae deletion strains, locus YKL048C, strain ELM1, stronger effect = lower value): 0.944 (inactive) | normalized growth (S. cerevisiae deletion strains, locus YKL067W, strain YNK1, stronger effect = lower value): 0.95 (inactive) | normalized growth (S. cerevisiae deletion strains, locus YKL101W, strain HSL1, stronger effect = lower value): 0.955 (inactive) | normalized growth (S. cerevisiae deletion strains, locus YKL193C, strain SDS22, stronger effect = lower value): 0.948 (inactive) | normalized growth (S. cerevisiae deletion strains, locus YKL203C, strain TOR2, stronger effect = lower value): 1 (inactive) | normalized growth [12]: 0.172 (active) | normalized growth [13]: 0.909 (active) | normalized growth [14]: 0.0735 (active) | normalized growth (S. cerevisiae deletion strains, locus YLR113W, strain HOG1, stronger effect = lower value): 0.76 (active) | normalized growth (S. cerevisiae deletion strains, locus YLR133W, strain CKI1, stronger effect = lower value): 0.959 (inactive) | normalized growth [15]: 0.111 (active) | normalized growth (S. cerevisiae deletion strains, locus YLR403W, strain SFP1, stronger effect = lower value): 0.967 (inactive) | normalized growth (S. cerevisiae deletion strains, locus YML070W, strain DAK1, stronger effect = lower value): 0.949 (inactive) | normalized growth [16]: 0.493 (active) | normalized growth (S. cerevisiae deletion strains, locus YMR001C, strain CDC5, stronger effect = lower value): 0.946 (inactive) | normalized growth (S. cerevisiae deletion strains, locus YMR205C, strain PFK2 (second series), stronger effect = lower value): 0.965 (inactive) | normalized growth [17]: 0.909 (active) | normalized growth [18]: 0.853 (active) | normalized growth (S. cerevisiae deletion strains, locus YMR277W, strain FCP1, stronger effect = lower value): 0.957 (inactive) | normalized growth [19]: 0.109 (active) | normalized growth (S. cerevisiae deletion strains, locus YNL006W, strain LST8, stronger effect = lower value): 0.959 (inactive) | normalized growth (S. cerevisiae deletion strains, locus YNL020C, strain ARK1, stronger effect = lower value): 0.948 (inactive) | normalized growth [20]: 0.665 (active) | normalized growth (S. cerevisiae deletion strains, locus YNL161W, strain CBK1, stronger effect = lower value): 0.953 (inactive) | normalized growth (S. cerevisiae deletion strains, locus YNL183C, strain NPR1, stronger effect = lower value): 0.912 (inactive) | normalized growth (S. cerevisiae deletion strains, locus YNL207W, strain RIO2, stronger effect = lower value): 0.953 (inactive) | normalized growth (S. cerevisiae deletion strains, locus YNL222W, strain SSU72, stronger effect = lower value): 0.956 (inactive) | normalized growth [21]: 0.0782 (active) | normalized growth (S. cerevisiae deletion strains, locus YNL307C, strain MCK1 (second series), stronger effect = lower value): 0.928 (inactive) | normalized growth [22]: 0.925 (active) | normalized growth [23]: 0.0728 (active) | normalized growth [24]: 0.107 (active) | normalized growth (S. cerevisiae deletion strains, locus YOL078W, strain AVO1, stronger effect = lower value): 0.948 (inactive) | normalized growth (S. cerevisiae deletion strains, locus YOL136C, strain PFK27, stronger effect = lower value): 0.946 (inactive) | normalized growth (S. cerevisiae deletion strains, locus YOR061W, strain CKA2, stronger effect = lower value): 0.965 (inactive) | normalized growth (S. cerevisiae deletion strains, locus YOR119C, strain RIO1, stronger effect = lower value): 1.01 (inactive) | normalized growth (S. cerevisiae deletion strains, locus YOR231W, strain MKK1, stronger effect = lower value): 0.914 (inactive) | normalized growth (S. cerevisiae deletion strains, locus YOR329C, strain SCD5, stronger effect = lower value): 0.952 (inactive) | normalized growth (S. cerevisiae deletion strains, locus YPL031C, strain PHO85, stronger effect = lower value): 0.944 (inactive) | normalized growth [25]: 0.618 (active) | normalized growth (S. cerevisiae deletion strains, locus YPL153C, strain RAD53, stronger effect = lower value): 0.954 (inactive) | normalized growth (S. cerevisiae deletion strains, locus YPL204W, strain HRR25, stronger effect = lower value): 0.943 (inactive) | normalized growth (S. cerevisiae deletion strains, locus YPL209C, strain IPL1, stronger effect = lower value): 0.953 (inactive) | normalized growth [26]: 0.0682 (active) | normalized growth (S. cerevisiae deletion strains, locus YPL256C, strain CLN2, stronger effect = lower value): 0.825 (active) | normalized growth (S. cerevisiae deletion strains, locus YPR025C, strain CCL1, stronger effect = lower value): 0.943 (inactive) | normalized growth (S. cerevisiae deletion strains, locus YPR106W, strain ISR1, stronger effect = lower value): 0.951 (inactive) | normalized growth (S. cerevisiae deletion strains, locus YPR111W, strain DBF20, stronger effect = lower value): 0.931 (inactive) | normalized growth [27]: 0.148 (active) | normalized growth (S. cerevisiae deletion strains, strain NNK1, stronger effect = lower value): 0.948 (inactive) | normalized growth (S. cerevisiae deletion strains, strain TSCII, stronger effect = lower value): 0.949 (inactive)
